PubChem BioAssay (Tox21)
Results filed as inconclusive are left out. Unmarked numbers belong to inactive results. Active and inactive are the calls of the source. Calls follow the shape of the dose curve; as a rule, active = well fitted inhibition curve with a large enough effect in the repeat runs; inconclusive = weak or mixed curves; inactive = no such curve, though single readings can be large or run the other way.

Molecular target: Cytochrome P450 3A4 (Homo sapiens) (UniProt P08684)
Assay: Cytochrome P450 Family 3 Subfamily A Member 4 (CYP3A4) small molecule antagonists: luciferase reporter qHTS assay (AID 1671201); also: nearly all actives have a fitted effect of over 50% in size
Conditions: P450-Glo CYP3A4 enzyme, luciferin luminescence, 1 h; series mostly up to 115 µM; activity change, negative = inhibition: at the top concentration
Excerpt: National Center for Advancing Translational Sciences [NCATS]
U.S. Environmental Protection Agency [EPA]
National Institutes of Environmental Health Sciences [NIEHS]
National Toxicology Program [NTP]
U.S. Food and Drug Administration [FDA]
Cytochrome P450 (CYP) enzymes are membrane-bound hemeproteins that play a key role in metabolism of drugs and xenobiotics. Evaluation of the effect of chemicals on CYP isozymes is useful to minimize the adverse drug reactions and toxicities in drug development process. Tox21 chemicals were tested for their effect on CYP enzyme activities by using P450-Glo (TM) screening systems (Promega Corporation, Madison, WI). These systems provide a luminescent method containing proluciferin substrates and are converted to luciferin products by CYP isozymes. The luciferin products formed are detected with a luciferin detection reagent, and the amount of light produced is proportional to CYP activity. P450-Glo (TM) CYP3A4 screening system (Catalog. No. V9910) was used to detect the compounds that interfere in CYP3A4 activity. The positive control compound used for CYP3A4 assay is ketoconazole (Sigma-Aldrich, St. Louis, MO).
Tox21 Assay Protocol Summary:
Two ul of enzyme-substrate mix was dispensed into medium binding white/solid 1536-well plates (Greiner Bio-One North America Inc., Monroe, NC) using a BioRaptr Flying Reagent Dispenser (FRD, Beckman Coulter, Brea, CA). Compounds dissolved in DMSO and positive control (ketoconazole) were transferred to the assay plates at 23 nl using a Pintool station (Wako, San Diego, CA). The assay plates were incubated at room temperature for 10 min. Then 2 ul of NADPH regeneration solution was added to each well of the assay plates using an FRD and incubated at room temperature for 1 h. The reaction was stopped by adding 4 ul of detection reagent using an FRD and after 20 min incubation at room temperature the luminescence signal was measured using a ViewLux plate reader (Perkin Elmer, Shelton, CT). Data were expressed as relative luminescence units.
% is scaled to controls: 0 for no effect and ±100 for the full control effect; potency is read from the fitted curve at half-maximal effect.

Sequence of Cytochrome P450 3A4 (Homo sapiens) (P08684 whole entry, looked up): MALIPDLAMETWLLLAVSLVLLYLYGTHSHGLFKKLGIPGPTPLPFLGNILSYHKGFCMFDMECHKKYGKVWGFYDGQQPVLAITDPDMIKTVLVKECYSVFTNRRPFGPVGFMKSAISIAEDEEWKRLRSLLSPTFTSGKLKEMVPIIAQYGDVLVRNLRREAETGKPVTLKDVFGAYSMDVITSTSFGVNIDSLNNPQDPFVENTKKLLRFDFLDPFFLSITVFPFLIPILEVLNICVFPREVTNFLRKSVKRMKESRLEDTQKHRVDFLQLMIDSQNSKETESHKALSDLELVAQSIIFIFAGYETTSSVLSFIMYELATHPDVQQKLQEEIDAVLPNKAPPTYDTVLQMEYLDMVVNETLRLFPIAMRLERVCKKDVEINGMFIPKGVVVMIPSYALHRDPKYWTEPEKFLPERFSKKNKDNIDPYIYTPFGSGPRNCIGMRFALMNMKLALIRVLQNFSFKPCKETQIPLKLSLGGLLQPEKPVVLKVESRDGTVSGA

SMILES	activity change, negative = inhibition	Potency
CCN(CC)C(=O)Cl	-16.6%	
CO/C=C(/C(=O)OC)c1ccccc1Oc1cc(Oc2ccccc2C#N)ncn1	-24.5%	
CC1COC(Cn2cncn2)(c2ccc(Oc3ccc(Cl)cc3)cc2Cl)O1 (centres undefined)		0.0796 µM (active)
Cc1ccc2nc3sc(=O)sc3nc2c1	0.418% [at 23.6 µM]	
O=C(c1ccccc1)C(Cl)Cl	31.9%	
CCOC(=O)C(O)(c1ccc(Cl)cc1)c1ccc(Cl)cc1		inactive
O=C1C(I)=CC(=C(c2cc(I)c(O)c(I)c2)c2ccccc2C(=O)O)C=C1I	-21.8% [at 52.9 µM]	
CN1CSC(=S)N(C)C1		inactive
O=[N+]([O-])c1c(Cl)c(Cl)cc(Cl)c1Cl	19.7%	
Cc1cc(C)c(C(=O)P(=O)(c2ccccc2)c2ccccc2)c(C)c1		5.03 µM (active)
Clc1ccccc1-c1ccccc1Cl	51.9%	
O=S(=O)(C(Cl)(Cl)Cl)C(Cl)(Cl)Cl		2 µM (active)
ClC(Cl)=C(c1ccc(Cl)cc1)c1ccccc1Cl	45.2%	
N#Cc1cc([N+](=O)[O-])ccc1N	8.21%	
COc1ccc(C(c2ccc(OC)cc2)C(Cl)(Cl)Cl)cc1	-1.43%	
CC(c1ccccc1)(c1ccc(O)cc1)c1ccc(O)cc1		25.2 µM (active)
OCC(c1ccc(Cl)cc1)c1ccc(Cl)cc1	71.4%	
OC(Cc1ccccc1Cl)(Cn1[nH]cnc1=S)C1(Cl)CC1 (centres undefined)		5.64 µM (active)
Cc1cc(C(C)(C)c2ccc(O)c(C)c2)ccc1O		1.91 µM (active)
